Test results published in PubChem BioAssay AID493167 (Broad Institute, 2011).
Activity calls are given as the source filed them.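 How the source made its calls: active means signal falls and fitted half-maximal concentration is at most ten times the sample's top valid dose; inconclusive means flat fit with 30 to 70% inhibition, or poor fit; inactive means change in the rising direction, plus the rest.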

tested on: LuxS (S-ribosylhomocysteine lyase), bacterial; experiment: S-ribosylhomocysteine lyase activity inhibition – biochemical, dry powder, set 3, absorbance, dose response (AID 493167); details: purified Co-LuxS, SRH turnover, DTNB absorbance 412 nm; series mostly up to 35 µM; activity change, negative = inhibition: at the top concentration

Activity change, negative = inhibition, inactive:
Cc1noc(C)c1S(=O)(=O)Nc1ccc2c(c1)C(=O)N([C@@H](C)CO)C[C@@H](C)[C@@H](CN(C)Cc1ccc(Oc3ccccc3)cc1)O2 -0.706%
C[C@@H]1CN([C@H](C)CO)C(=O)c2ccccc2-c2ccccc2CO[C@@H]1CN(C)Cc1ccc(Oc2ccccc2)cc1 -3.21%
O=S(=O)(Nc1cccnc1)c1ccc(Oc2ccccc2)cc1 -4.43%
O=S(=O)(Nc1ccccn1)c1ccccc1 -1.86%
